Inconclusive results are not listed. The source made the active and inactive calls. Unless noted, calls follow the shape of the dose curve; as a rule, active = well fitted curve in the direction sought with a large enough effect in the repeat runs; inconclusive = weak or mixed curves; inactive = no such curve, though single readings can be large; an effect the other way counts as inactive or inconclusive.
What was measured:
[1] = A CellTox Green Cytotoxicity Assay to monitor cytotoxicity in HepG2 cells - 8 hour (AID 1224890); also: nearly all actives have a fitted effect of over 45% in size; also: potency is read from the fitted curve at half-maximal effect
Procedure, shortened: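 Cells and non-lytic dye reagent are dispensed together (600 HepG2 cells/well) and incubated 5 h before DMSO compound transfer. Kinetic fluorescence is then recorded in the same wells during 40 h at 37 C.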

[2] = qHTS assay to identify small molecule antagonists of the estrogen receptor alpha (ER-alpha) signaling pathway using the BG1 cell line in the presence of 0.1 nM 17-beta-estradiol - cell viability counter screen (AID 1259241); also: nearly all actives have a fitted effect of over 40% in size; also: potency is read from the fitted curve at half-maximal effect
Procedure, shortened: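 Estradiol-stimulated (0.1 nM) VM7Luc4E2 cells exposed to compounds 22 hr; viability measured by fluorescence of cleaved CellTiter-Fluor substrate after 30 min.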

[3] = qHTS assay to identify small molecule antagonists of the androgen receptor (AR) signaling pathway using the MDA cell line in the presence of 0.5 nM R1881 - cell viability counter screen (AID 1259242); also: nearly all actives have a fitted effect of over 45% in size; also: potency is read from the fitted curve at half-maximal effect
Procedure, shortened: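 Steps: plate MDA-kb2 cells, rest 5 hr at 37C without CO2; pin in compounds in DMSO; add R1881 to 0.5 nM final; incubate 16 hr; add CellTiter-Fluor, 30 min; read fluorescence.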

[4] = target: Androgen receptor (Homo sapiens) (UniProt P10275); assay: qHTS assay to identify small molecule antagonists of the androgen receptor (AR) signaling pathway using the MDA cell line in the presence of 0.5 nM R1881 (AID 1259243); also: nearly all actives have a fitted effect of over 50% in size; also: potency is read from the fitted curve at half-maximal effect
Chain of Androgen receptor (Homo sapiens) (P10275 whole entry, looked up): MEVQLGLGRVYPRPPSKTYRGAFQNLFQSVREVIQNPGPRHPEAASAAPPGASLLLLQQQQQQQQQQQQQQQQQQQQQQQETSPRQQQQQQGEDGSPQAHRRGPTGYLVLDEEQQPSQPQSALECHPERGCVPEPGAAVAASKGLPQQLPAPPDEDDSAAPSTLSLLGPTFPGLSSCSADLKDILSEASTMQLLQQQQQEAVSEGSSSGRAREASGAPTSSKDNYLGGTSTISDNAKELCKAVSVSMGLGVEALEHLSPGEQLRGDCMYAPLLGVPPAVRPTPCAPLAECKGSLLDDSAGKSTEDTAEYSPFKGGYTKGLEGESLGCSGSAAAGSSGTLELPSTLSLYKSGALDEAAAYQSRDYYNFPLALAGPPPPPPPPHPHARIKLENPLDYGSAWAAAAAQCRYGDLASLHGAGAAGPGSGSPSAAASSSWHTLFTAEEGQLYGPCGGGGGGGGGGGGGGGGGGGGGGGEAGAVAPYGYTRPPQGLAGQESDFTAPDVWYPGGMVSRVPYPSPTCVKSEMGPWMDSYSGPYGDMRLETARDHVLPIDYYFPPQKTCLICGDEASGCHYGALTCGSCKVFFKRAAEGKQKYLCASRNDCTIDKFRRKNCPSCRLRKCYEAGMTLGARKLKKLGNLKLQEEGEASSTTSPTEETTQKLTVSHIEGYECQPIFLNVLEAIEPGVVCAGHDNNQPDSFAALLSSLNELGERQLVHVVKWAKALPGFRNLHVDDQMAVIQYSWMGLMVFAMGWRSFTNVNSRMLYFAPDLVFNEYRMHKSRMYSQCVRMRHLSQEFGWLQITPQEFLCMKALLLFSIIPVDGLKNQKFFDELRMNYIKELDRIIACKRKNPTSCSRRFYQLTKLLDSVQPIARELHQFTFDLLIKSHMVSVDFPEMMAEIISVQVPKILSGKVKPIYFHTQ
Procedure, shortened: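 Stably transfected MDA-kb2 cells express luciferase from an MMTV promoter bearing both AR and GR response elements. Compounds plus 0.5 nM R1881 (final) were incubated 16 hr at 37C without CO2, then luminescence measured.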

[5] = target: Estrogen receptor (Homo sapiens) (UniProt P03372); assay: qHTS assay to identify small molecule antagonists of the estrogen receptor alpha (ER-alpha) signaling pathway using the BG1 cell line in the presence of 0.1 nM 17-beta-estradiol (AID 1259244); also: nearly all actives have a fitted effect of over 50% in size; also: potency is read from the fitted curve at half-maximal effect
Chain of Estrogen receptor (Homo sapiens) (P03372 whole entry, looked up): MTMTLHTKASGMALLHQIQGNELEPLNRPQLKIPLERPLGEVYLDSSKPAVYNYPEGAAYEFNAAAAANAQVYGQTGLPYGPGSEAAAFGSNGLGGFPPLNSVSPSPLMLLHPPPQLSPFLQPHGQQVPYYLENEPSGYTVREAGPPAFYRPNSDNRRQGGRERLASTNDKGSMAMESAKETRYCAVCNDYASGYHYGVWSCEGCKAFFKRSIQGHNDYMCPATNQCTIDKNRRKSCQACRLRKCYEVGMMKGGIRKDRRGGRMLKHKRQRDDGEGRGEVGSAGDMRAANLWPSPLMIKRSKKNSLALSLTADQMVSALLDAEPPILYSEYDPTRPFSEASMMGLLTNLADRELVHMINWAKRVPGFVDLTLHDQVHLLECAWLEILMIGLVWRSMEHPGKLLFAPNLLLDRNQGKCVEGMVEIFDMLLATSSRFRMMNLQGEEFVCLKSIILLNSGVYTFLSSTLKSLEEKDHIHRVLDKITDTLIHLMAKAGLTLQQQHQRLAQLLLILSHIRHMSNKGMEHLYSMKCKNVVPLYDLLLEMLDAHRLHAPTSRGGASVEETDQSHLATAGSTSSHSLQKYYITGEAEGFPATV
Procedure, shortened: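 Antagonist mode: compounds in DMSO are pinned onto VM7Luc4E2 reporter cells, 0.1 nM final 17beta-estradiol is added, and after 22 h at 37C luciferase luminescence is measured with ONE-Glo.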

[6] = qHTS assay to identify small molecule HDAC inhibitors (AID 1259364); also: potency is read from the fitted curve at half-maximal effect;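 also: wild-type HCT-116 cells with endogenous class I/II HDAC activity; nearly all actives have a fitted effect of over 45% in size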
Procedure, shortened: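 Cells (HCT-116, wild type) are seeded at 1,500 per well, incubated overnight, treated with compound in DMSO for 2 hr, then developed with HDAC-Glo I/II reagent for 30 min at room temperature.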

[7] = qHTS assay to identify small molecule HDAC inhibitors - cell viability counter screen (AID 1259365); also: nearly all actives have a fitted effect of over 50% in size; also: potency is read from the fitted curve at half-maximal effect
Procedure, shortened: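 After overnight seeding at 1,500 cells per well, wild-type HCT-116 cultures took up compounds in DMSO for 2hr at 37 C. Viable cell content came from luminescence with CellTiter-Glo.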

[8] = qHTS assay to identify small molecule agonists of the sonic hedgehog signaling (Shh) pathway - cell viability counter screen (AID 1259366); also: nearly all actives have a fitted effect of over 50% in size; also: potency is read from the fitted curve at half-maximal effect
Procedure, shortened: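 Same-well cytotoxicity read. Gli1-Luc reporter 3T3 cells; compounds 24hr, 37C/5% CO2; CellTiter-Fluor fluorescence.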

[9] = qHTS assay to identify small molecule antagonists of the sonic hedgehog signaling (Shh) pathway - cell viability counter screen (AID 1259367); also: nearly all actives have a fitted effect of over 55% in size; also: potency is read from the fitted curve at half-maximal effect
Procedure, shortened: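 Viability was read by CellTiter-Fluor fluorescence in the same wells, reagent added 23 hr into compound treatment and incubated 1 hr at 37C. The 3T3 Gli1-Luc reporter cells (2,000/well) received conditioned medium after compound and ran 24 hr.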

[10] = qHTS assay to identify small molecule agonists of the sonic hedgehog signaling (Shh) pathway (AID 1259368; calls by dose curve;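 also: NIH/3T3-derived 3T3Gli1-Luc cells carrying a stable Gli1-driven firefly luciferase reporter; series mostly up to about 92 µM; nearly all actives have a fitted effect of over 15% in size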)
Procedure, shortened: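 Cells of a mouse NIH/3T3 clone stably expressing luciferase under the Gli1 transcriptional response element are exposed to test chemicals for 24 hr at 37 C. Pathway activation is detected as a rise in luminescence.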

[11] = qHTS assay to identify small molecule antagonists of the sonic hedgehog signaling (Shh) pathway (AID 1259369; calls by dose curve; also: nearly all actives have a fitted effect of over 45% in size; also: potency is read from the fitted curve at half-maximal effect)
Procedure, shortened: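 Cells are plated and held 4hr at 37 C, compounds (DMSO) are pinned in, conditioned medium is added to stimulate the pathway, and after 24hr luciferase reagent is added for 30min before luminescence is read.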

[12] = target: Estrogen receptor beta (Homo sapiens) (UniProt Q92731); assay: qHTS assay to identify small molecule agonists of the estrogen receptor beta (ER-beta) signaling pathway (AID 1259377; active = well fitted activation curve with a large enough effect in the signal ratio in the repeat runs, not every such curve was filed as active; the % refers to the signal ratio)
Chain of Estrogen receptor beta (Homo sapiens) (Q92731 whole entry, looked up): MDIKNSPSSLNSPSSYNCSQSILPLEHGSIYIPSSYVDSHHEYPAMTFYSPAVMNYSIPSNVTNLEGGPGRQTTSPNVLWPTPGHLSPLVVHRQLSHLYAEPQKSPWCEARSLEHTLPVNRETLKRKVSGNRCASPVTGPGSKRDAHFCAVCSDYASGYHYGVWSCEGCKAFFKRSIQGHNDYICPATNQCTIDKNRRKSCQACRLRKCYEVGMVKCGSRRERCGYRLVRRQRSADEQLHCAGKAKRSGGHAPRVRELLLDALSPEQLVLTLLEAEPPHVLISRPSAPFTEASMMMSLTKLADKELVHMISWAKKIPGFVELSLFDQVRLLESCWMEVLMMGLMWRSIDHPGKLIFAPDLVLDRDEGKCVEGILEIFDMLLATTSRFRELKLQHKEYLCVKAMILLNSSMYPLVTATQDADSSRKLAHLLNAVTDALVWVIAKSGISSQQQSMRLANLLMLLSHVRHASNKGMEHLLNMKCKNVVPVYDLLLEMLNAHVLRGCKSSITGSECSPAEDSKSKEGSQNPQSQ
Procedure, shortened: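 Read-out: beta-lactamase FRET fluorescence. Cell line: ER-beta-UAS-bla HEK293T in 2% charcoal-stripped FBS. Exposure: 16 hr at 37C. Substrate step: 2 h at room temperature.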

[13] = target: Estrogen receptor beta (Homo sapiens) (UniProt Q92731); assay: qHTS assay to identify small molecule antagonists of the estrogen receptor beta (ER-beta) signaling pathway (AID 1259378; active = well fitted inhibition curve with a large enough effect in the signal ratio in the repeat runs, not every such curve was filed as active; the % refers to the signal ratio)
Procedure, shortened: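 Antagonist mode: compounds added to beta-lactamase reporter HEK293T ER-beta-UAS cells stimulated with E2 (1nM final), 16 hr at 37C. LiveBLAzer B/G FRET substrate, 2 hours room temperature, fluorescence read-out.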

[14] = qHTS assay to identify small molecule agonists of the androgen receptor (AR) signaling pathway in the presence of an antagonist - cell viability counter screen (AID 1259379); also: nearly all actives have a fitted effect of over 25% in size; also: potency is read from the fitted curve at half-maximal effect
Procedure, shortened: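 Cytotoxicity is assessed by CellTiter-Fluor in MDA-kb2 cells carrying an MMTV-driven luciferase reporter. Cells receive 3.0uM nilutamide plus compounds at 15 concentrations and incubate 16 hr at 37C without CO2 before fluorescence reading.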

[15] = qHTS assay to identify small molecule agonists of the estrogen receptor beta (ER-beta) signaling pathway - cell viability counter screen (AID 1259380); also: nearly all actives have a fitted effect of over 30% in size; also: potency is read from the fitted curve at half-maximal effect
Procedure, shortened: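 Cytotoxicity is measured in parallel with the reporter screen: after 16 hr compound exposure at 37C and a 2 hr LiveBLAzer step, CellTiter-Glo is added to the same ER-beta-UAS-bla HEK293T wells and luminescence read after 30 min.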

[16] = target: Androgen receptor (Homo sapiens) (UniProt P10275); assay: qHTS assay to identify small molecule agonists of the androgen receptor (AR) signaling pathway in the presence of an antagonist (AID 1259381; calls by dose curve; also: nearly all actives have a fitted effect of over 15% in size)
Procedure, shortened: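 Agonist-mode confirmation screen: human MDA-kb2 cells stably expressing luciferase under an MMTV promoter bearing AR and GR response elements, co-treated with 3.0uM nilutamide (final). Luminescence measured after 16hr compound incubation.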

[17] = qHTS assay to identify small molecule antagonists of the estrogen receptor beta (ER-beta) signaling pathway - cell viability counter screen (AID 1259382);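 also: HEK293T cells carrying ER-beta-UAS-bla reporter stimulated with estradiol; series mostly up to about 92 µM; nearly all actives have a fitted effect of over 55% in size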
Procedure, shortened: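 Cytotoxicity counter screen multiplexed with the beta-lactamase antagonist assay: GripTite HEK293T ER-beta-bla cells were treated 16 hr with test chemicals in the presence of 1nM 17-beta-estradiol, and viability was measured by CellTiter-Glo.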

[18] = target: Estrogen receptor (Homo sapiens) (UniProt P03372); assay: qHTS assay to identify small molecule agonists of the estrogen receptor alpha (ER-alpha) signaling pathway in the presence of an antagonist (AID 1259383; calls by dose curve; also: nearly all actives have a fitted effect of over 15% in size; also: potency is read from the fitted curve at half-maximal effect; as to activation: top concentration of the series differs between compounds)
Procedure, shortened: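 Agonist-mode confirmation in the presence of the ER antagonist ICI-182,780 at 10.0nM final. Breast-derived VM7Luc4E2 reporter cells were exposed to compounds for 22hr, and ERE-driven luciferase was quantified by luminescence.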

[19] = qHTS assay to identify small molecule agonists or antagonists of the thyroid stimulating hormone receptor (TSHR) signaling pathway - wild type cell line counter screen (AID 1259384; calls by dose curve)
Procedure, shortened: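 Counter screen in untransfected Hek293: compounds (15-point titration, triplicate) plus phosphodiesterase inhibitor Ro20-1724 added after 18 h plating; 30 min RT. Intracellular cAMP via competitive d2/cryptate immunoassay, 1 h incubation.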

[20] = qHTS assay to identify small molecule phospholipidosis (PLD) inducers (AID 1259344; active = well fitted curve in the direction sought with a large enough effect; an effect the other way counts as inactive or inconclusive)
Procedure, shortened: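 Phospholipid accumulation was scored by imaging: fixed, Hoechst-counterstained HepG2 cells stained with LipidTOX Red after 24 h compound exposure at 37 C. Read-outs were pit count and pit intensity per well or per cell, with amiodarone and DMSO controls.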

Measured: Potency

Oc1cccc2[nH]ccc12
not listed: [20]
inactive: all other assays above

CCN(CC)c1ccc(C(=C2C=CC(=[N+](CC)CC)C=C2)c2ccc(S(=O)(=O)O)cc2S(=O)(=O)[O-])cc1
active: [2] 12.2 µM | [3] 27.3 µM | [4] 9.69 µM | [6] 3.86 µM | [7] 21.7 µM | [8] 24.3 µM | [9] 17.2 µM | [14] 27.3 µM | [15] 27.3 µM
inactive: [1] | [10] | [12] | [13] | [16]

CCOC(=O)c1ccc(NC(=O)CN2CCCCC2)cc1
not listed: [5] | [12] | [13] | [15] | [20]
inactive: all other assays above

CC(=O)c1ccc[nH]1
not listed: [20]
inactive: all other assays above

O=C(Nc1ccc(C(=O)O)c(O)c1)c1ccccc1
active: [6] 1.68 µM
not listed: [4] | [16] | [19]
inactive: all other assays above

Nc1ccc(F)cc1
not listed: [12] | [13] | [16] | [19] | [20]
inactive: all other assays above

C=Cc1ccc(OC(C)=O)cc1
not listed: [6] | [12] | [13] | [20]
inactive: all other assays above

O=C(O)c1cc(Cl)cc(Cl)c1O
not listed: [5] | [6] | [11] | [13] | [15] | [18] | [19] | [20]
inactive: all other assays above

OCC(CO)n1cnc(-c2ccc(F)cc2)c1-c1ccnc(Oc2ccccc2)n1
not listed: [4] | [9] | [11] | [16] | [19] | [20]
inactive: all other assays above

CC(=O)C(=O)CC(C)C
not listed: [4] | [6] | [12] | [13] | [16] | [20]
inactive: all other assays above

COC(C)(C)OC
not listed: [4] | [12] | [13] | [16] | [20]
inactive: all other assays above

CCN(Cc1cccc(S(=O)(=O)O)c1)c1ccc(C(=C2C=CC(=[N+](CC)Cc3cccc(S(=O)(=O)O)c3)C=C2)c2ccc(O)cc2S(=O)(=O)[O-])cc1
inactive: [1] | [10] | [12] | [13] | [18]
active: [2] 16.6 µM | [3] 18.6 µM | [5] 16.6 µM | [6] 3.71 µM | [7] 9.32 µM | [8] 16.6 µM | [9] 16.6 µM | [11] 4.67 µM | [14] 16.6 µM

O=C(O)c1cccc(C[C@@H]2COc3ccc(OCc4nc5cc(F)ccc5s4)cc3[C@@H]2O)c1
not listed: [4] | [16] | [20]
inactive: all other assays above

Cc1ccc(N(CCO)CCO)cc1
not listed: [4] | [12] | [13] | [16] | [20]
inactive: all other assays above

FC(F)(F)C(F)(F)C(F)(F)C(F)(F)CCI
not listed: [4] | [12] | [13] | [16] | [19] | [20]
inactive: all other assays above

CC(=O)NNC(C)=O
not listed: [4] | [12] | [13] | [16] | [20]
inactive: all other assays above

CC(C)C(=O)OCCOc1ccccc1
not listed: [4] | [16] | [20]
inactive: all other assays above

c1ccc(CNc2ncnc3c2ncn3C2CCCCO2)cc1 (stereo unspecified)
active: [18] 7.7 µM
not listed: [4] | [6] | [10] | [12] | [13] | [16] | [19] | [20]
inactive: all other assays above

O=C(O)CCS
not listed: [4] | [12] | [13] | [16] | [20]
inactive: all other assays above

COc1ccc(-n2nc(C(F)F)cc2-c2ccc(S(C)=O)cc2)cc1 (stereo unspecified)
active: [11] 1.09 µM
not listed: [4] | [12] | [13] | [16] | [20]
inactive: all other assays above

ClC1=C(Cl)C1(Cl)Cl
not listed: [4] | [16] | [20]
inactive: all other assays above

Nc1c(Cl)cc(Cl)cc1[N+](=O)[O-]
not listed: [4] | [6] | [11] | [20]
inactive: all other assays above

CCCCCCC(O)CCOC(C)=O (stereo unspecified)
not listed: [4] | [16] | [20]
inactive: all other assays above

CC(=O)Oc1cccc(O)c1
not listed: [4] | [12] | [16] | [20]
inactive: all other assays above

Cc1ccc2c(c1[N+](=O)[O-])C(=O)c1ccccc1C2=O
active: [18] 3.37 µM
not listed: [4] | [6] | [12] | [13] | [16] | [20]
inactive: all other assays above

O=C(c1ccccc1)C1CCC1
active: [1] 38.9 µM
not listed: [4] | [16] | [20]
inactive: all other assays above

O=C(CCS)OCC(COC(=O)CCS)(COC(=O)CCS)COC(=O)CCS
not listed: [4] | [14] | [15] | [16] | [20]
inactive: all other assays above

O=c1[nH][nH]c(=O)c2cc([N+](=O)[O-])ccc12
not listed: [4] | [6] | [16] | [20]
inactive: all other assays above

CC(CCc1ccc(O)cc1)NCCc1ccc(O)c(O)c1 (stereo unspecified)
not listed: [4] | [12] | [13] | [16] | [20]
inactive: all other assays above

CCOC(=O)c1c(N)sc2c1CCN(Cc1ccccc1)C2
active: [5] 29.8 µM | [11] 10.6 µM
not listed: [4] | [9] | [15] | [16] | [19] | [20]
inactive: all other assays above

CCO[Si](C)(CCCOCC1CO1)OCC (stereo unspecified)
not listed: [4] | [11] | [13] | [16] | [19] | [20]
inactive: all other assays above

O=C(NS(=O)(=O)/C=C/c1ccccc1)c1ccc(F)cc1Cl
not listed: [4] | [13] | [16] | [20]
inactive: all other assays above
